The campaign covered roughly 48,000 compounds. About 13,000 (27%) showed an effect of 50% or more. This is one part of the list.
Each compound was assayed on Wolbachia pipientis (assay: Anti-Wolbachia Cell-Based Screen). Conditions: 5 µM.
Format: functional
Set-up: scale not given: in the data most compounds retested in dose-response had high values

Row | Structure (SMILES) | Percent Effect
1 | COc1cc(C(=O)NCCS(=O)(=O)N(C)C)c2ccccc2n1 | 5.496%
2 | CN(C)C(=O)C1CN(Cc2ccsc2)Cc2ccnn2C1.O=C(O)C(F)(F)F (stereo not given) | -5.507%
3 | Cn1nc(CN2CCCC2)c2c1CN(CC1CC1)CC2.O=C(O)C(F)(F)F.O=C(O)C(F)(F)F | 104.5%
4 | CCc1nc(N)nc(N2CCCC3(CN(C)C(=O)O3)C2)c1C (stereo not given) | -2.167%
5 | CCc1cc(CN(C)C(=O)c2nnc(CN(C)C)o2)on1 | -21.92%
6 | Oc1nc(C2CCN(Cc3ccccn3)CC2)cc2ccccc12 | 103.3%
7 | CC(C)Nc1nc2c(cc1C(=O)NCC1CC1)CCN(C)CC2.O=C(O)C(F)(F)F.O=C(O)C(F)(F)F | 0.01551%
8 | Cc1ccsc1-c1nccn1CCS(=O)(=O)N1CCCC1 | -5.417%
9 | Cc1cc(Nc2cnccn2)cc(C2CCCNC2)n1 (stereo not given) | 90.08%
10 | O=C(C1CCCCN1Cc1nccn1CC(F)(F)F)N1CCCC1 (stereo not given) | -10.67%
11 | COCCC1(C(=O)O)CCCN(Cc2cc3c(cc2C)OCO3)C1 (stereo not given) | 0.3642%
12 | CCOC(=O)[C@]12CCCN(Cc3nccs3)C[C@H]1CN(S(C)(=O)=O)C2.O=C(O)C(F)(F)F | -4.113%
13 | O=C(NCC1CC1)C1CN(C(=O)c2cccs2)CC12CCOCC2 (stereo not given) | -5.71%
14 | COc1ccc(CN2CCCC(Cn3nc(C)nc3C)C2)cc1F (stereo not given) | -3.884%
15 | CC1CCCN1Cc1cccc(C(=O)Nc2ccc3c(c2)CCC3=O)c1 (stereo not given) | 51.3%
16 | CN(C)CCCN(CCC#N)C(=O)Nc1ccc2[nH]ccc2c1 | -1.012%
17 | Cn1nccc1-c1nc2c(cc1C(=O)O)CCN(CC1CC1)CC2 | -6.641%
18 | CN1CCCC2(CCN(Cc3cncn3C3CCCCC3)C2)C1=O (stereo not given) | -0.6007%
19 | CC1C(=O)Nc2cccnc2N1S(=O)(=O)c1cc(F)cc(F)c1 (stereo not given) | -12.84%
20 | CC[C@H]1COCCN1C(=O)c1ccc(OC)c(N2CCOCC2)c1 | 7.42%
21 | CC(C)CSCCN1CCN(S(C)(=O)=O)CC1 | 87.34%
22 | O=C1CSCN1CC(=O)N1CCCC1c1nc2ccccc2s1 (stereo not given) | -3.784%
23 | c1nc2c(c(N3CCOCC3)n1)CCNCC2 | 91.19%
24 | COCCN1C[C@@H](C)[C@@]2(COCCN(C(=O)Cc3ccccc3)C2)C1.O=C(O)C(F)(F)F | -3.108%
25 | CS(=O)(=O)N1C[C@@H]2CC[C@H](C1)N(C/C=C/c1ccc(F)cc1)C2 | -3.791%
26 | Cc1nn(C)c(C)c1C1CCCN1Cc1cccc(C(=O)N(C)C)c1 (stereo not given) | -5.304%
27 | CCc1cnc(C)nc1NCCN1CCCC(C(N)=O)C1 (stereo not given) | 3.304%
28 | Cc1cc(C[C@@H]2CCC[C@H]2NCc2ccccc2C(F)(F)F)on1.O=C(O)CC(O)(CC(=O)O)C(=O)O | -4.697%
29 | CNc1ncccc1CN1CCN(C)CC(C(=O)N(C)C)C1 (stereo not given) | 106.5%
30 | Cc1nc(N2CCCCC2)ncc1-c1cc(O)[nH]n1 | 24.53%
